Bioassay records (PubChem)
G9a block = G9a (human) methyltransferase inhibition; Q96KQ7; G9a H3K9 monomethylation, AlphaScreen, 2 h; Potency, µM (doses to about 102 µM), for inactives: at the top dose activity, negative = inhibition, usual class: inhibitors; 8.8% of 350,000 active; also: % is scaled to controls: 0 for no effect and ±100 for the full control effect; nearly all actives have a fitted effect of over 75% in size
Target sequence (Q96KQ7 913-1193 limits assumed): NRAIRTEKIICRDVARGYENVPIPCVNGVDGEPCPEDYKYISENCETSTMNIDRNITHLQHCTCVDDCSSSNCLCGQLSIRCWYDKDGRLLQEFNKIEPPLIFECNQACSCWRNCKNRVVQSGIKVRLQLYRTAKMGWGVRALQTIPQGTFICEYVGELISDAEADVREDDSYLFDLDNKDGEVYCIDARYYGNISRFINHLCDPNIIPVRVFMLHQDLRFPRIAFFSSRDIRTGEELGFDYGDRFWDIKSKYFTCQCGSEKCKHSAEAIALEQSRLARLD
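Using a bead-based AlphaScreen, monomethylated H3K9 product from 2 h room-temperature reactions (G9a 20 nM, peptide 500 nM, SAM 20 uM) was detected with 0.5 ug/mL rabbit anti-H3K9me1 antibody.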
PLK1 PBD inh = PLK1 (human) polo-box domain binding inhibition. P53350. Plk1 PBD binding of FITC phosphopeptide, fluorescence polarization. Potency, µM, inactives show max response, negative = inhibition, most hits filed as inhibitors. 2.8% of 360,000 active. AID 720504; also: series mostly up to about 57 µM; % is scaled to controls: 0 for no effect and ±100 for the full control effect; nearly all actives have a fitted effect of over 65% in size
BAZ2B inh = blocks human BAZ2B; AID 504333; AlphaScreen BAZ2B-H3K14Ac peptide displacement; 4.4% of 360,000 active; Potency, µM (highest dose often 114 µM), for inactives: top-dose activity change, negative = inhibition, hits mostly inhibitors; also: % is scaled to controls: 0 for no effect and ±100 for the full control effect; nearly all actives have a fitted effect of over 60% in size
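AlphaScreen displacement of biotin-H3(5-23)K14Ac peptide (50 nM final) from BAZ2B (50 nM final) in PBS pH 7.4, 0.01% Tween-20; complex preformed 30 min RT, then compounds (top 110 uM) 30 min RT, beads 20 min dark.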
ALOX12 inh = ALOX12 (human) lipoxygenase inhibition; Potency, µM (series often up to 108 µM), inactives show at the top dose activity change, negative = inhibition, most hits filed as inhibitors; 1.1% of 580,000 active; purified 12hLO, xylenol orange hydroperoxide absorbance; AID 1671190; also: % is scaled to controls: 0 for no effect and ±100 for the full control effect
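Purified human 12hLO at 150 nM in 25 mM Hepes, 0.01% Triton X-100, pH 7.0, preincubated 15 min at room temperature with compound. Reaction started with 40 uM arachidonic acid, 30 min at room temperature. Hydroperoxide measured by Fe-xylenol orange, 573/405 nm absorbance ratio.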
HP1b binding inh = blocks HP1-beta chromodomain binding to methylated histone tails; AlphaScreen HP1-beta / biotin-H3K9me3 peptide binding; Potency, µM (titrated, usually from 114 µM), for inactives: top-dose activity change, negative = inhibition, actives largely listed as inhibitors; 0.56% of 390,000 active; also: nearly all actives have a fitted effect of over 70% in size
Target sequence (P83916 whole entry, looked up): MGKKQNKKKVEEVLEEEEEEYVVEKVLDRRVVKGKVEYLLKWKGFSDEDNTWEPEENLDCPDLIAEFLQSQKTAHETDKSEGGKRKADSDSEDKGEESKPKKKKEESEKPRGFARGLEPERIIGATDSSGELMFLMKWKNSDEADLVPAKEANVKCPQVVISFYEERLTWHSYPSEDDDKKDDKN
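Compound inhibition of the preformed complex between 50 nM HP1-beta and 50 nM biotinylated H3K9me3 peptide was read by AlphaScreen. Buffer was PBS pH 7.4 with 0.01% Tween-20. Incubations ran 30 min at room temperature, with 10 ug/mL donor/acceptor beads.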
JMJD2A Tudor = blocks the human JMJD2A Tudor domain; O75164; AlphaScreen JMJD2A-Tudor / H3K4me3 peptide binding; Potency, µM (top dose mostly 114 µM), inactives show top-dose activity change, negative = inhibition, usual class: inhibitors; 4.4% of 390,000 active; AID 504339; also: % is scaled to controls: 0 for no effect and ±100 for the full control effect; nearly all actives have a fitted effect of over 50% in size
The depositor's hits bear a star; [ ] = remark or other dose. A selection: hits, their analogues and other compounds. The true share with any hit is near 9%. Calls follow the shape of the dose curve; as a rule, active = well fitted curve in the direction sought with a large enough effect; inconclusive = small, poorly fitted or top-dose-only effect, or another doubt; inactive = no such curve, though single readings can be large; an effect the other way counts as inactive or inconclusive. Potency is read from the fitted curve at half-maximal effect.

Screening CN(C)CC(C)(C)CNS(=O)(=O)c1ccc(Cl)cc1 returned G9a block -63%, PLK1 PBD inh -7%, ALOX12 inh -3%, HP1b binding inh 40% and JMJD2A Tudor -8%.
For CCOc1ccccc1N1CCN(Cc2cnc(-c3ccccc3)[nH]2)CC1 the results were G9a block inconclusive, PLK1 PBD inh 1%, BAZ2B inh inconclusive, ALOX12 inh 0%, HP1b binding inh -15% and JMJD2A Tudor -34%.
Screening Cc1cnc(C(=O)OCC(=O)c2ccccc2)cn1 returned G9a block inconclusive, PLK1 PBD inh -10%, BAZ2B inh -38%, ALOX12 inh -10%, HP1b binding inh 1% and JMJD2A Tudor -12%.
For Cc1cc(C)n2nc(CC(=O)NNC(=O)c3ccc(N(C)C)cc3)nc2n1 the results were PLK1 PBD inh -11%, BAZ2B inh inconclusive, ALOX12 inh 11%, HP1b binding inh 38% and JMJD2A Tudor -10%.
Screening Nn1c(SCC(=O)Nc2ccc3c(c2)OCCO3)nnc(CCC(=O)O)c1=O returned G9a block 3%, PLK1 PBD inh 3.4µM*, BAZ2B inh -2%, ALOX12 inh -13%, HP1b binding inh 5% and JMJD2A Tudor 20µM*.
For Cc1ccc(-c2nnc(Nc3cccc(Cl)c3)c3ccccc23)cc1S(=O)(=O)N1CCN(C)CC1 the results were G9a block 7.9µM*, BAZ2B inh inconclusive, ALOX12 inh -9%, HP1b binding inh 6% and JMJD2A Tudor inconclusive.
COC(=O)C1C(O)CC[C@@H]2CN3CCc4c([nH]c5ccccc45)C3C[C@@H]12 (stereo not given in full) was read as G9a block -34%[2.33 µM].
CC(C)NC(=O)C1CCCN(c2nc3ncccc3o2)C1 (stereo not given) was read as ALOX12 inh 51%[176 µM].
For CCc1ccc(-n2nc3cc(C)c(NC(=O)c4cc(OC)cc(OC)c4)cc3n2)cc1 the results were G9a block 5.6µM*, BAZ2B inh inconclusive, ALOX12 inh -24%, HP1b binding inh 6% and JMJD2A Tudor -31%.
Screening CCCOc1ccc(-c2c(C(=O)N/N=C/C3CC=CCC3)nnn2-c2nonc2N)cc1 (stereo not given) returned G9a block 17%, PLK1 PBD inh -4%, BAZ2B inh -25%, ALOX12 inh 11%, HP1b binding inh 50% and JMJD2A Tudor 2%.
c1ccc2c(c1)[nH]c1ccccc12 was read as PLK1 PBD inh -12%, ALOX12 inh 28%, HP1b binding inh 23% and JMJD2A Tudor -8%.
Cc1ccccc1NC(=O)CN1C(=O)S/C(=C/c2cccnc2)C1=O was read as G9a block -23%, PLK1 PBD inh 0%, BAZ2B inh 0%, ALOX12 inh -9%, HP1b binding inh 41% and JMJD2A Tudor -17%.
CCCC(=O)NC(c1ccc(N(C)C)cc1)c1ccc2cccnc2c1O (stereo not given) was read as G9a block 4%[59 µM], PLK1 PBD inh 27µM*, BAZ2B inh 7%[0.457 µM], ALOX12 inh -15%, HP1b binding inh -17% and JMJD2A Tudor 22µM*.
`COCCN(CC(=O)NCc1ccc2c(c1)OCO2)C(=O)CCC(=O)Nc1nccs1` gave G9a block 4%[59 µM], PLK1 PBD inh -5%, BAZ2B inh 9%, ALOX12 inh 6%, HP1b binding inh 66% and JMJD2A Tudor 14%.
Screening CN(CC(=O)Nc1ccc(N2CCOCC2)cc1)C(=O)COc1ccccc1F returned G9a block inconclusive, PLK1 PBD inh -3%, BAZ2B inh -4%, ALOX12 inh 0%, HP1b binding inh -8% and JMJD2A Tudor -15%.
O=C(N/C=C/c1ccccc1)Nc1ccc(Cl)cc1 was read as G9a block -39%[59 µM], PLK1 PBD inh -13%, BAZ2B inh -2%, ALOX12 inh 6%, HP1b binding inh 15% and JMJD2A Tudor -19%.
`Cc1ccc(Nc2nc(N)nc(CN3CCN(C(=O)c4ccco4)CC3)n2)cc1Cl` gave G9a block 50µM*, PLK1 PBD inh -9%, BAZ2B inh -80%, ALOX12 inh -13%, HP1b binding inh -1% and JMJD2A Tudor inconclusive.
Screening COc1ccc(CCNC(=O)CSc2nnc(Cn3c(=O)sc4ccccc43)n2C)cc1OC returned G9a block 21%, PLK1 PBD inh -5%, BAZ2B inh 2%, ALOX12 inh 10%, HP1b binding inh 13% and JMJD2A Tudor -17%.
COC(=O)C1=C(C)NC(C)=C(C(=O)OC)C1c1ccc(-c2cccc([N+](=O)[O-])c2)o1 was read as G9a block 79µM*, PLK1 PBD inh -16%, BAZ2B inh -26%, ALOX12 inh inconclusive, HP1b binding inh 13% and JMJD2A Tudor inconclusive.
For COc1cc(/C=C2/N=C(C3CCCCC3)OC2=O)cc(OC)c1OC the results were G9a block -47%[59 µM], PLK1 PBD inh -20%, BAZ2B inh 15%, ALOX12 inh 0%, HP1b binding inh 60% and JMJD2A Tudor inconclusive.
For Cc1cc(C(=O)O)ccc1-c1ccc(/C=N/n2cnnc2)o1 the results were G9a block 56µM*, PLK1 PBD inh 0%, BAZ2B inh 1%, ALOX12 inh 81%, HP1b binding inh 33% and JMJD2A Tudor 2%.
`CN1C(=O)N(C)C2(c3ccccc3)NC(=O)NC12c1ccccc1` (stereo not given) gave G9a block -22%, PLK1 PBD inh -12%, BAZ2B inh -36%, ALOX12 inh 0%, HP1b binding inh 18% and JMJD2A Tudor 0%.
Cc1c(C2CC(=O)N(c3ccccc3)C2=O)[nH]n(-c2ccccc2)c1=O (stereo not given) was read as G9a block 35µM*, PLK1 PBD inh -8%, BAZ2B inh inconclusive, ALOX12 inh 0%, HP1b binding inh 20% and JMJD2A Tudor -22%.
CCCn1nc([N+](=O)[O-])c(C(C#N)c2nc3ccccc3o2)c(Cl)c1=O (stereo not given) was read as G9a block 10µM*, PLK1 PBD inh 30µM*, BAZ2B inh 20µM*, ALOX12 inh 40µM*, HP1b binding inh inconclusive and JMJD2A Tudor 56µM*.
`COc1cccc(-c2csc(N3CCN(C(=O)C4CCCCC4)CC3)n2)c1` gave G9a block 14µM*, PLK1 PBD inh -22%, BAZ2B inh inconclusive, ALOX12 inh 4%, HP1b binding inh -26% and JMJD2A Tudor inconclusive.
Screening O=C(Nc1nc(-c2cc(F)ccc2F)cs1)C1=COCCO1 returned G9a block -31%, PLK1 PBD inh -10%, BAZ2B inh -27%, ALOX12 inh 1%, HP1b binding inh 44% and JMJD2A Tudor -10%.
Screening Cc1ccc(CN2C(=O)C(O)(c3c(C)[nH]c4ccccc34)c3ccccc32)cc1 (stereo not given) returned G9a block inconclusive, BAZ2B inh 45µM*, ALOX12 inh inconclusive, HP1b binding inh inconclusive and JMJD2A Tudor inconclusive.
